Assay outcomes (PubChem)
Only some compounds are listed: those with a hit (about 6.7% of all), similar ones and a draw of the others.
BoNT F protease – BoNT F light chain protease inhibition | Multiplex microsphere protease cleavage assay, flow cytometry | inhibition, % at 10 µM | actives 0.22% (n = 360,000); in the data active means inhibition above about 35%, passing the limit was not always enough; inconclusive means no clear call, values can overlap the other calls; further: plate controls were buffer without enzyme for full effect and enzyme alone for no effect
Bead autofluor – counter-screen for toxin protease inhibitors: compound fluorescence; fluorescence intensity (test concentration not listed); compound autofluorescence counterscreen, microsphere flow cytometry; stronger effect = higher value; actives 3.1% (n = 360,000); in the data active means fluorescence intensity above about 16000; inconclusive means no clear call, values can overlap the other calls
Anthrax LF prot – inhibitors of Bacillus anthracis lethal factor protease; P15917; multiplex microsphere protease cleavage assay, LF; inhibition, % at 10 µM; actives 0.12% (n = 360,000); AID 588501; further: plate controls were buffer without enzyme for full effect and enzyme alone for no effect
Mtb FBA inh – inhibitors of M. tuberculosis fructose-bisphosphate aldolase; purified M. tuberculosis FBA, fluorescence read-out; inhibition, % at 1 µM; actives 2.3% (n = 360,000); AID 588726; in the data active means inhibition above about 27%;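 further: 0% = vehicle and 100% = reference inhibitor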
Target sequence (P9WQA3 whole entry, looked up): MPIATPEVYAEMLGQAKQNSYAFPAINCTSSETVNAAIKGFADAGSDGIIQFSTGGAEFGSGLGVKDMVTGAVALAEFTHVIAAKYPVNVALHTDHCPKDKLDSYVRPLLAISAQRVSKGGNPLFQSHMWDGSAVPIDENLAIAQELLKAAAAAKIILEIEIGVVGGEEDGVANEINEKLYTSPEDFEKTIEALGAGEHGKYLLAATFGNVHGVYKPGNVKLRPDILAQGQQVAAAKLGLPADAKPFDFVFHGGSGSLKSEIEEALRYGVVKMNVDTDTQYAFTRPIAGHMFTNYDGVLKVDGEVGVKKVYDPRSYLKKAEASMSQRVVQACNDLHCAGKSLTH
BoNT-A LC inh2 – BoNT A light chain protease inhibition; multiplex microsphere protease substrate cleavage, flow cytometry; inhibition, % at 10 µM; actives 0.17% (n = 360,000); AID 588499; further: plate controls were buffer without enzyme for full effect and enzyme alone for no effect
GDH-TPI counter – counter-screen for M. tuberculosis FBA inhibitors: GDH-TPI coupled enzymes. inhibition, % at 4.8 µM. actives 1.2% (n = 360,000). GDH-TPI coupled enzyme counterscreen, NADH absorbance. AID 588335; in the data active means inhibition above about 30%;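 further: 0% = DMSO wells and 100% = wells lacking the enzyme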
* = called active by the depositor; ? = inconclusive; . = no result shown; + = active, no number. Unless noted, no stated cut-off is given here; in the data, active means inhibition above about 30%; inconclusive means no clear call, values can overlap the other calls; inactive means below that.

SMILES	BoNT F protease	Bead autofluor	Anthrax LF prot	Mtb FBA inh	BoNT-A LC inh2	GDH-TPI counter
Nc1nc2ccccc2n1C(=O)c1cccs1	-5.8	4248	-7.2	1.8	0.0	61.0*
Fc1ccc(-c2csc(Nc3ccccn3)n2)c(F)c1	?	3238	-5.8	-1.9	-0.9	1.5
CCc1ccccc1NC(=O)c1cccc(NC(=O)/C=C/c2ccco2)c1	0.2	8826	-0.2	-0.5	0.3	44.4*
Cc1nn(-c2cccc(Cl)c2)c2c1C(c1ccncc1)C(C#N)=C(N)O2 (stereo not drawn)	3.5	9376	7.9	-2.8	-0.4	9.2
CC(C)(C)c1ccc2c(c1)OC(C(=O)N/N=C\c1ccc(-c3cccc(C(=O)O)c3)o1)CO2 (stereo not drawn)	.	.	.	9.1	.	38.7*
COc1ccc(NC(=O)Cn2c(C)csc2=O)c(OC)c1	-9.2	4244	-1.1	4.8	0.2	-0.3
CCN(CC)S(=O)(=O)c1ccc2nc(NC(=O)c3cccs3)sc2c1	-9.2	4219	3.8	19.4	0.1	35.5*
COc1ccc(N2CCN(C(=O)C3CCCN(c4ncnc5c4nc4n5CCCCC4)C3)CC2)cc1 (stereo not drawn)	9.7	4143	-5.4	1.8	2.1	0.9
O=C(N/N=C/c1cc(Cl)c(O)c(Cl)c1)c1cc2c(ccc3ccccc32)o1	-5.1	6238	1.2	3.5	0.0	32.0*
C=CCn1c(O)c(C(C)=NCc2ccco2)c(=O)[nH]c1=O	0.1	21930*	0.2	-1.9	-0.3	9.7
NS(=O)(=O)c1ccc(CCNC(=O)CC(NC(=O)c2ccccc2Cl)c2ccccc2)cc1 (stereo not drawn)	-9.3	5929	1.7	6.1	-0.9	6.3
CSc1nc(Oc2cccc(C(F)(F)F)c2)cc(C(F)(F)F)n1	-7.7	2218	-1.4	6.1	0.0	5.1
CCOc1cc(NS(=O)(=O)c2ccc(NC(C)=O)cc2)c(OCC)cc1NC(=O)C(C)C	5.7	20625*	-7.8	3.4	3.2	9.6
c1ccc(-c2nc3ccccc3nc2-c2ccccn2)nc1	2.9	22188*	0.3	8.2	1.8	19.9
COc1cc(C2C(=O)N(C3CCCC3)CC(=O)N2Cc2ccco2)ccc1OC(C)C (stereo not drawn)	5.3	21363*	-1.5	1.2	4.9	1.9
COc1cc2c(C(=O)N(C)c3ccc(F)cc3)cn(C)c(=O)c2cc1OC	0.4	3585	0.8	1.1	-1.6	6.2
Cc1ccc(Cn2ccc(NC(=O)c3cc(-c4ccc(Cl)cc4)on3)n2)cc1	1.2	15942	-4.1	1.5	?	5.5
CCOC(=O)N1CCC(c2cc(=O)n3[nH]c(C)c(-c4ccc(F)cc4)c3n2)CC1	-13.6	5864	-11.3	22.5	-0.9	-0.5
CCOC(=O)C(C(=O)OCC)C(Nc1ccccc1)c1ccccc1 (stereo not drawn)	0.2	2529	-3.7	0.9	-0.7	6.2
CN(C)Cc1c(O)ccc2occ(C(=O)c3ccccc3)c12	2.3	22642*	3.6	2.7	1.6	0.6
COCCCNC(=O)c1c(N)n(-c2cccc(S(N)(=O)=O)c2)c2nc3ccccc3nc12	1.8	3151	3.7	138.3*	1.1	1.9
COC(=O)c1cc2c(s1)-c1ccccc1CC2	-5.8	2303	2.4	94.4*	0.5	6.0
COc1ccc(C(=O)Nn2c(SCC(=O)NC3CCCC3)nc3ccccc3c2=O)cc1	4.9	21985*	0.8	2.3	1.2	1.0
COCCNC(=O)c1c[nH]c2ccc(S(=O)(=O)Nc3ccc(F)cc3F)cc2c1=O	-17.9	3392	-5.1	0.3	-1.9	7.3
C=CCn1c(O)c(N=NC(=S)Nc2cccc(C)c2)c2ccccc21	-2.7	2362	8.9	-6.2	30.3*	6.6
SMILES	BoNT F protease	Bead autofluor	Anthrax LF prot	Mtb FBA inh	BoNT-A LC inh2	GDH-TPI counter
COc1cccc(/C=C2\Oc3cc(OCC(=O)N4CCC[C@H]4C(=O)O)ccc3C2=O)c1	-10.1	6151	6.0	1.1	-0.8	36.3*
O=C(NCc1ccccn1)C(=O)NCC1OCCN1S(=O)(=O)c1ccc(Br)cc1 (stereo not drawn)	-1.5	5621	-2.1	-0.6	-0.4	3.8
O=C(Nc1ccc(C(F)(F)F)cc1Cl)c1ccc(Cn2cc(Br)cn2)o1	-20.9	11651	1.5	-2.5	-1.0	-3.2
Cc1nnc(SCC(C)C)[nH]c1=O	-0.8	10280	-5.2	-1.2	-0.7	-0.3
CCOC(=O)/C(=C/c1ccc(N2CCC(c3ccccc3)=N2)cc1)C(C)=O	-1.1	4562	2.0	-0.6	5.9	7.8
CCOC(=O)N1CCC(NC(=O)c2ccccc2C(=O)O)CC1	?	4397	9.8	0.6	?	-5.7
Cc1c(CCO)c(=O)n2c([nH]c3ccccc32)c1C#N	-16.9	3774	-5.1	+	-2.6	15.6
CCn1nc(C(=O)Nc2cccc(C(F)(F)F)c2)c(Cl)c1Cl	-3.8	10029	11.3	-2.4	1.2	9.6
Cc1ccc(S(=O)(=O)CCSc2ccc(C(F)(F)F)cn2)cc1	35.6*	4179	?	-1.8	-1.7	5.4
CCCn1nc([N+](=O)[O-])c(C(C#N)c2nc3ccccc3o2)c(Cl)c1=O (stereo not drawn)	-3.8	2461	-2.6	-14.0	0.1	2.6
Cc1ccc(NC(=O)CCc2c(C)nc3ncnn3c2C)cc1	-3.4	8994	-5.0	2.2	0.1	-2.2
CC(C)OC(=O)CC1C(=O)NCCN1C(=S)NC(=O)c1ccc(F)cc1 (stereo not drawn)	-4.6	2564	0.8	2.3	-0.3	2.1
Nc1nnc(CC(=O)N/N=C/c2ccc(-c3ccccc3)o2)s1	-3.7	2995	-3.0	2.2	-0.3	46.7*
NS(=O)(=O)c1ccc(N2N=C(c3ccc(Br)cc3)CC2c2ccc(F)cc2)cc1 (stereo not drawn)	-0.1	2395	4.7	+	2.3	27.5
Cn1cc(-c2nnnn2-c2ccc(Cl)cc2)c(C(F)(F)F)n1	1.1	23367*	-0.8	0.5	0.7	2.5
CNc1ccc(Br)cc(C(=O)/C=C/c2cccc(OC)c2)c1=O	9.7	17911*	19.2	-1.9	15.8	6.1
CCOC(=O)C1=C(C)NC(SC)=C(C#N)C1CC(C)C (stereo not drawn)	.	.	.	1.9	.	32.4*
Cc1nc2cc(NS(=O)(=O)c3cccc4cccnc34)ccc2s1	-1.4	3649	1.3	1.8	-0.8	-0.5
CCOc1ccc(NC(=O)NCCCSC2CCCCC2)cc1	-0.1	22514*	0.7	0.4	-0.3	11.8
Cc1ccc(CN2C(=O)CCC2(C)c2nnnn2-c2c(C)cccc2C)cc1 (stereo not drawn)	-6.9	6115	-7.3	.	-0.6	.
Cc1ccc(S(=O)(=O)Nc2nsc(N)n2)cc1	-10.1	17173*	-4.5	-0.5	-3.3	11.2
CC(NC(=O)c1cc2c(=O)n3ccccc3nc2n(CC2CCCO2)c1=N)c1ccccc1 (stereo not drawn)	-0.7	6125	0.4	+	-1.2	17.9
Nc1ccc(C(=O)N/N=C/c2cn(Cc3ccccc3)c3ccccc23)cc1	5.7	?	-1.1	1.4	-2.8	36.5*
Cc1ccccc1N1CCN(CCN2C(=O)CC(=C3c4ccccc4-c4ccccc43)C2=O)CC1	-4.6	16193*	-1.7	-0.9	-0.5	12.4
COC1=C(C)C(=O)C2=C(C1=O)C(CO)N1C(C#N)C3CC4C(C1C2N1CCOC41)N3C (stereo not drawn)	-6.4	3006	-12.1	-1.3	-0.2	7.8
